Source: PubChem BioAssay AID540333 (Southern Research Specialized Biocontainment Screening …, 2011)
The whole screen tested about 10,000 compounds, of which about 320 (3.2%) were called active. Only a selection was taken, and actives are over-represented in it overall. Values without a mark were called inactive. No stated cut-off is given here; in the data, active means CPE inhibition mostly above about 9.1% (no sharp cut-off); inactive means mostly below about 7.2%.

Assay: Dengue virus cytopathic effect inhibitors, cell-based, CPE readout, HTS (AID 540333)
Conditions: Dengue virus CPE inhibition in host cells, at 20 µM; stronger effect = higher value
For `c1ccc(-c2[nH]c(-c3ccccc3)[n+](CC3CO3)c2-c2ccccc2)cc1` (stereo not given), the CPE inhibition was 16.7% (active).
For `CCCNC(=O)N1[C@H]2CC[C@@H]1C(C(=O)OC)=C(c1cc3ccccc3o1)C2`, the CPE inhibition was 4.1%.
With `Cc1ccc(CN2C(=O)CN=C(c3ccccc3)c3ccccc32)cc1` the CPE inhibition was 9.14% (active).
`CCC(=NCCC(c1ccccc1)c1ccccc1)c1c(O)[nH]c(=O)[nH]c1=O` showed a CPE inhibition of 2.3%.
For `C/C(=N\Nc1ccccc1)c1c(O)n(Cc2ccccc2)c(=O)[nH]c1=O`, the CPE inhibition was “inactive”.
With `CN(C)S(=O)(=O)c1cc(NC(=O)COC(=O)Cc2ccccc2)ccc1Cl` the CPE inhibition was “inactive”.
For `COC(=O)C1=C(c2ccc3ccccc3c2)C[C@@H]2CC[C@H]1N2C(=O)NC1Cc2ccccc2C1`, the CPE inhibition was 6.91%.
`COC(=O)C1=C(c2ccc(S(C)(=O)=O)cc2)C[C@@H]2CC[C@H]1N2C(=O)NCc1ccc(C(F)(F)F)cc1` showed a CPE inhibition of 0.31%.
Molecule `COC(=O)C1=C(c2ccc(F)cc2F)C[C@@H]2CC[C@H]1N2C(=O)NCCOc1ccccc1Cl` has a CPE inhibition of 3.74%.
For `O=C(N/N=C/c1c(O)n(CCC2=CCCCC2)c(=O)[nH]c1=O)c1ccccc1`, the CPE inhibition was 0.065%.
Work on `Cc1ccc(-n2c(O)c(/C=N/N3CCOCC3)c(=O)[nH]c2=S)cc1` yielded a CPE inhibition of 0.115%.
With `CN1c2ccc([N+](=O)[O-])cc2CC2(C(=O)NC(=O)N(c3ccccc3)C2=O)C1c1ccccc1` (stereo not given) the CPE inhibition was 15.4% (active).
With `CN1c2ccc([N+](=O)[O-])cc2CC2(C(=O)NC(=O)NC2=O)C1c1ccccc1` (stereo not given) the CPE inhibition was “inactive”.
`CC(C)N1C(=O)NC(=O)C2(Cc3cc([N+](=O)[O-])ccc3N(C)C2c2ccccc2)C1=O` (stereo not given) showed a CPE inhibition of 1.19%.
For `COC(=O)C1=C(c2cc3ccccc3o2)C[C@@H]2CC[C@H]1N2C`, the CPE inhibition was 0.83%.
With `COC(=O)C1=C(c2ccc(F)cc2F)C[C@@H]2CC[C@H]1N2C(=O)NC(C)C` the CPE inhibition was “inactive”.
With `CC(ON1CC1(C(F)(F)F)C(F)(F)F)(C(N)=O)C(N)=O` (stereo not given) the CPE inhibition was 0.53%.
For `COc1ccc(/C=C/C(=O)c2c(O)n(CCC3=CCCCC3)c(=O)[nH]c2=O)cc1`, the CPE inhibition was 9.38% (active).
In the case of `O=C(Nc1ccccc1)c1c(O)[nH]c(=O)[nH]c1=O`, the CPE inhibition is reported as “inactive”.
In the case of `COC(=O)C1=C(c2cc3ccccc3o2)C[C@@H]2CC[C@H]1N2C(=O)NCc1cccc2ccccc12`, the CPE inhibition is reported as 16.2% (active).
Work on `CCCc1nc2ccc(Br)cc2c(=O)n1-c1ccc([N+](=O)[O-])c(C(F)(F)F)c1` yielded a CPE inhibition of 0.98%.
In the case of `N#CC(C#N)=Cc1ccc(-c2ccccc2F)o1`, the CPE inhibition is reported as 12.6% (active).
In the case of `O=C(NCCCN1CCOCC1)C(Cl)(Cl)Cl`, the CPE inhibition is reported as “inactive”.
For `CN1C(=O)C(=Cc2ccc(N3CCOCC3)o2)C(=O)N(C)C1=O`, the CPE inhibition was “inactive”.
For `O=C1CN=C(c2ccccc2)c2cc(Br)ccc2N1Cc1cc(=O)n2ccccc2n1`, the CPE inhibition was 0.155%.
In the case of `Cc1c(C(c2ccc(O)cc2)c2c(O)c3ccccc3oc2=O)c(=O)n(-c2ccccc2)n1C` (stereo not given), the CPE inhibition is reported as 0.205%.
`O=C(/C=C/c1ccc2c(c1)OCO2)c1c(O)n(CCC2=CCCCC2)c(=O)[nH]c1=O` showed a CPE inhibition of 4.09%.
With `COC(=O)C1=C(c2ccc(C(C)=O)cc2)C[C@@H]2CC[C@H]1N2C(=O)N1CCCCC1` the CPE inhibition was “inactive”.
In the case of `CCOC(=O)CCCCCNC(=O)c1c(O)[nH]c(=O)[nH]c1=O`, the CPE inhibition is reported as “inactive”.
With `O=C(N/N=C/c1c(O)n(CCc2ccccc2)c(=O)[nH]c1=O)c1ccncc1` the CPE inhibition was 0.65%.
